Data taken from PubChem BioAssay AID624330 (Southern Research Specialized Biocontainment Screening …, 2012).
The whole screen tested about 340,000 compounds, of which about 2,100 (0.62%) were called active.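 The calls were made as follows: active = first-screen hits whose inhibition reached a set limit at any dose in the follow-up dose series; inconclusive = inhibition above the set first-screen limit but never retested; inactive = the rest.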 A selection follows. Entries with a potency or affinity are not part of this list.

These compounds were tested against Rac GTPase-activating protein 1 (Homo sapiens) (UniProt Q9H0H5) (assay: MgcRacGAP GTPase-activating activity inhibitors, confirmation, biochemical, ADP Hunter fluorescence, primary and confirmatory (AID 624330;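 also: fluorescence reports GDP produced by GAP-driven GTP hydrolysis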)). Details: MgcRacGAP-stimulated Rac1 GTP hydrolysis, at 30 µM, active compounds read high, GST-tagged Rac1 F28L mutant substrate.
Chain of Rac GTPase-activating protein 1 (Homo sapiens) (Q9H0H5 whole entry, looked up): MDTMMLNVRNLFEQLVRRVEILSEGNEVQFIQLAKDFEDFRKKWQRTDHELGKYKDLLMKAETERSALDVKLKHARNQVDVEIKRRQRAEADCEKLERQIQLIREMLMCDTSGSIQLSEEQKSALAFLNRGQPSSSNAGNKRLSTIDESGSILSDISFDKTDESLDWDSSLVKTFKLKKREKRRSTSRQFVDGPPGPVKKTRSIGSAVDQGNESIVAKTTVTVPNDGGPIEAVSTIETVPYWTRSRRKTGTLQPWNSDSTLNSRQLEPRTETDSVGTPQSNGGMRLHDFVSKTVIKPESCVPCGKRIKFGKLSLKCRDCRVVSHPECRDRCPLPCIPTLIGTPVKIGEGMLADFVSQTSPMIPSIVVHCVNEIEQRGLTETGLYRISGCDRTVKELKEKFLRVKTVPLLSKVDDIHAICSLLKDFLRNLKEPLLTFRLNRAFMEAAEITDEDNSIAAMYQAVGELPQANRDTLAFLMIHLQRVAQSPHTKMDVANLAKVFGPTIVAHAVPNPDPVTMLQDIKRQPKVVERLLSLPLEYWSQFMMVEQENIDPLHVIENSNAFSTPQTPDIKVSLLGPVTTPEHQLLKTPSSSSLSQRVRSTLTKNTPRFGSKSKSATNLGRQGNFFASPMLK

inhibition, inactive:
Cc1ccc(C)n1CCN1CCN(S(=O)(=O)c2ccc(F)cc2F)CC1 4.22%
S=c1[nH]nc(-c2ccco2)n1/N=C/c1cccc(Cl)c1 12%
S=c1[nH]nc(-c2ccco2)n1/N=C/c1ccc(Cl)c(Cl)c1 7.47%
S=c1[nH]nc(-c2ccco2)n1/N=C/c1c(Cl)cccc1Cl 8.7%
S=c1[nH]nc(-c2ccco2)n1/N=C/c1ccccc1Cl 14.4%
COc1cccc(NC(=O)CN(C)C(=O)CSc2nc3ccccc3s2)c1 -3.45%
CCOc1ccc(N2C(=O)CC(NCCc3ccc(S(N)(=O)=O)cc3)C2=O)cc1 (stereo unspecified) 9.91%
O=C(O)[C@H]1CCCC[C@H]1C(=O)Nc1ccc(S(=O)(=O)N2CCCCC2)cc1 6.35%
CCOc1ccc(/C=N/NC(=O)c2ccc(Cn3cc(Br)cn3)o2)cc1 -8.44%
CC(=O)C(=Nc1ccc(Cl)cc1Cl)NNc1cccc(Cl)c1 22.6%
Clc1cccc(OCCCN2CCCC2)c1Cl 19%
c1ccc(Oc2cccc(OCCCCN3CCCC3)c2)cc1 18.1%
COC(=O)c1ccccc1OCCN1CCCCCC1 24.5%
CC1CC(C)CN(CCOc2cccc(Cl)c2Cl)C1 (stereo unspecified) 18.8%
CCOc1ccccc1OCCN1CCC(Cc2ccccc2)CC1 11.1%
CCC(=O)c1ccccc1OCCCN1CCC(Cc2ccccc2)CC1 16.5%
CC1CN(CCOc2cccc(Oc3ccccc3)c2)CC(C)O1 (stereo unspecified) 19.8%
CCN1CCN(Cc2ccc(OCc3ccccc3)c(OC)c2)CC1 14.4%
CCc1ccc(/C([O-])=C(/C(=S)NCCN2CCOCC2)[n+]2ccccc2)cc1 -2.62%
CC[C@]12c3[nH]c4ccc(Cl)cc4c3CCN1C(=O)[C@@H](CC(=O)NCc1ccco1)C[C@@H]2C(=O)N1CCN(C(=O)C2CC2)CC1 9.23%
CC12CCC(=O)N1C(C(=O)N1CCN(S(=O)(=O)c3ccccc3F)CC1)CS2 (stereo unspecified) 2.86%
CCOC(=O)c1ccc2c(c1)nc(-c1ccc(F)cc1)c1nccn12 0.78%
COc1ccc(CN2CCOCCOCCOCCOCCOCC2)cc1 12.1%
CCC(=O)Nc1cccc(NC(=O)CN2CCN(c3ccccc3OC)CC2)c1 9.77%
Cc1ccc(C2(C)NC(=O)N(CC(=O)N(c3ccccc3)C3CCS(=O)(=O)C3)C2=O)cc1 (stereo unspecified) -6.22%
CCN(CC)S(=O)(=O)c1cccc(C(=O)NN2Cc3ccccc3C2=N)c1 -4.56%
CCn1c(SCC(=O)Nc2ccc(C)cc2)nnc1-c1ccc(O)cc1 5.22%
C=CCn1c(SCC(=O)NNC(=O)Nc2ccc(C)cc2)nnc1-c1ccccc1 1.01%
CCn1c(SCC(=O)Nc2cc(C)on2)nnc1-c1cccc(C)c1 7.99%
C=CCn1c(SCC(=O)Nc2ccc3c(c2)OCO3)nnc1-c1ccccc1 6.23%
Cc1csc(=O)n1CCC(=O)OCC(=O)Nc1ccc(Cl)cn1 4.45%
CCOc1ccc(S(=O)(=O)N/N=C(\C)C2CCCCC2)cc1 3.81%
CCCCOc1ccc(/C=N/NC(=O)c2csc(C)c2C)cc1 16.6%
COc1cccc(-n2nnc3c(=O)n(CC(=O)N4CCC(C)CC4)cnc32)c1 11.4%
CCOc1ncccc1C(=O)OCC(=O)NCc1ccccc1 5.95%
O=C(CN1CCCCC1)Nc1ccccc1-c1ccccc1 6.84%
O=C(CN1CCN(C2CCCCC2)CC1)Nc1cccc2ccccc12 15.3%
Cc1cc(C)cc(OCC(=O)N2CCN(c3ncccn3)CC2)c1 1.56%
COc1ccc(N(C(=O)COc2cccc(C)c2)S(=O)(=O)c2ccc(C)cc2)cc1 7.24%
COc1ccc(CC(=O)Oc2cc(C)ccc2C)cc1 4.1%
Cc1cccc(OCC(=O)Oc2ccc(Cl)cc2)c1 14.7%
Cc1ccc(OC(=O)COc2ccccc2C)cc1 9.41%
COc1ccc(OC(=O)COc2ccc(Cl)cc2)cc1 10.7%
Cc1ccc(OCC(=O)Oc2ccc(C(C)C)cc2)cc1 15.2%
Cc1ccc(C(=O)C[n+]2ccc(-c3nnc4n3CCC4)cc2)cc1 -12.9%
CN(C(=O)CSc1nnc(-c2ccccc2F)n1N)C1CCCCC1 4.13%
Cc1noc(C)c1NC(=O)NCCN1CCN(Cc2ccccc2)CC1 11.3%
CCOc1ccc2[nH]c(=O)c(CN(CCN3CCCC3)C(=S)Nc3ccccc3OC)cc2c1 3.77%
C=CCc1ccccc1OCC(=O)N/N=C/c1ccc(OC(C)=O)cc1OC(C)=O -0.28%
C1=CC2=NC34CCCCC3CC3=C(CCCC3)N4C2=CC1=NC1CCCCC1 (stereo unspecified) 11.1%
COc1ccc(CNC2CCCc3ccccc32)cc1OC (stereo unspecified) 6.79%
CCOc1ccc(NC(=O)NC2CCCc3ccccc32)cc1 (stereo unspecified) 13.3%
CCOc1ccc(N=Nc2ccc(O)c3ncccc23)cc1 5.89%
CCOc1ccc2[nH]c3ncccc3c(=O)c2c1 3.15%
COc1cc(/C=N/NC(=O)c2cc(C)oc2C)ccc1OCc1ccccc1 5.24%
COc1cc(/C=N/NC(=O)c2ccoc2C)cc(OC)c1O 21.6%
COc1cc(/C=N/NC(=O)c2cc(C)oc2C)cc(OC)c1OC -1.5%
COc1ccc(/C=N/NC(=O)c2cc(C)oc2C)cc1OC 3.85%
COc1ccc(/C=N/NC(=O)c2cc(C)oc2C)cc1OCc1ccccc1 11.1%
COc1ccc(/C=N/NC(=O)c2ccoc2C)cc1OC 6.81%
Cc1ccc(S(=O)(=O)N2CCN(C(=O)c3ccco3)CC2)c(C)c1 6.61%
CC(=O)Nc1ccc(S(=O)(=O)N2CCCC3CCCCC32)cc1 (stereo unspecified) 2.55%
COCCCNC(=O)CC1C[C@H](C(=O)N2CCOCC2)[C@@]2(CCC3CCCC3)c3[nH]c4ccc(OC)cc4c3CCN2C1=O (stereo partly specified) 3.79%
O=C(NC1CCN(Cc2ccc(Cl)cc2Cl)CC1)c1ccccc1 5.03%
Cn1c(C(=O)N2CCCC(Nc3ccc(F)cc3)C2)cc2ccccc21 (stereo unspecified) -8.53%
O=C(O)c1cccc(S(=O)(=O)Nc2ccccc2C(=O)NCCc2ccccc2)c1 4.14%
COc1cc(CC(=O)NCc2ccc3c(c2)OCO3)cc(OC)c1OC 4.17%
COc1cccc(CNCc2ccc3c(c2)OCO3)c1 31.8%
Fc1cccc(CNCc2ccc3c(c2)OCO3)c1 3.78%
COc1cc(C(=O)NCCc2ccc3c(c2)OCO3)cc(OC)c1OC -4.93%
CC1(C)CC(=O)C=C(c2cccc(OC(=O)c3ccc(-c4ccccc4)cc3)c2)C1=O 11.9%
CCOc1ccc(NC(=O)CN2CCN(c3ccc(F)cc3)CC2)cc1S(=O)(=O)N1CCCC1 10.6%
CN(CC(O)COc1ccc(S(=O)(=O)N2CCOCC2)cc1)C1CCCCC1 (stereo unspecified) 10.6%
O=C(CSc1nnnn1Cc1ccccc1)Nc1cccc(F)c1 8.78%
N=C(N)c1ccc(N)cc1 10.7%
Nc1ccc(C(=O)C(=O)c2ccc(N)cc2)cc1 6.66%
CC(NC(=O)COc1cccc(Br)c1)C(=O)O (stereo unspecified) 3.37%
CCc1sc(C(=O)Nc2ccc(N3CCOCC3)cc2)cc1C 9.93%
CN1C(=S)SC(N(O)C=C2C=CC(=O)C=C2)C1(C)C (stereo unspecified) 24.5%
CCOC(=O)/C(C#N)=C\C=C1C=CN(C)C=C1 10.4%
COc1ccc(C(CNC(=O)c2ccc(NS(=O)(=O)c3ccc4c(c3)OCCO4)cc2)N(C)C)cc1 (stereo unspecified) -0.2%
CCC(C)(c1ccc(C=O)s1)c1ccc(C=O)s1 6.23%
Cc1ccc2c(CC(=O)NNC(=O)c3ccccc3O)coc2c1 -8.73%
COc1ccc2c(CC(=O)NNC(=O)c3cccs3)coc2c1 5.91%
Cc1ccc2c(CC(=O)NNC(=O)c3ccccc3)coc2c1 6.09%
Cc1ccc2c(CC(=O)NCc3cccs3)coc2c1 3.76%
CN(C)CC1(c2ccccc2)CCCC1 -6.5%
CC1CCCCN1C(=S)Nc1ccc(OC(F)F)cc1 (stereo unspecified) 2.05%
O=c1[nH]c2ccccc2cc1CN(Cc1ccco1)S(=O)(=O)c1ccccc1 5.99%
CC(C)(C)NC(=O)C(c1ccc(-c2ccccc2)cc1)N(C[C@H]1CC[C@@H]([C@@H]2CC[C@H](CO)O2)O1)C(=O)c1ccccc1F (stereo partly specified) 3.69%
O=C(O)Cn1nc(-c2ccccc2)ccc1=O -3.67%
CCN(CC)CCOC(=O)c1ccc(N/C=C(/C#N)c2nc(-c3cc4ccccc4oc3=O)cs2)cc1 26.6%
Cc1ccc(-c2csc(/C(C#N)=C/Nc3ccc4c(c3)OCCO4)n2)cc1 16.1%
CCN(CC)CCOC(=O)c1ccc(N/C=C(/C#N)c2nc(-c3ccc(OC)cc3)cs2)cc1 10.3%
COc1ccc(-c2csc(/C(C#N)=C/Nc3ccc4c(c3)OCCO4)n2)cc1 2.83%
c1ccc(-c2ncc(CSc3nncn3-c3ccccc3)s2)cc1 1.96%
